Laboratory results reported in PubChem BioAssay (NCATS).
Inconclusive results are not listed. Where a call stands in place of a potency, no number is given. Activity calls are given as the source filed them. Calls follow the shape of the dose curve; as a rule, active = well fitted curve in the direction sought with a large enough effect; inconclusive = small, poorly fitted or top-dose-only effect, or another doubt; inactive = no such curve, though single readings can be large; an effect the other way counts as inactive or inconclusive.

Experiments:
[1] = qHTS for compounds that reverse cellular toxicity of Amyloid beta (A-beta) peptide in yeast: LOPAC Validation Assay (AID 720559); conditions: Potency: rescue of growth toxicity; also: potency is read from the fitted curve at half-maximal effect
Summary of the method: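 Rescue of A-beta toxicity was scored as yeast growth by 600 nm absorbance after 48 hr at 30 C with compound. Normalization used DMSO (negative) and equimolar ferric chloride plus clioquinol (positive).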

[2] = qHTS for Activators of Parkin Expression: LOPAC Validation Assay (NLuc Reporter) (AID 720572)
Summary of the method: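 Compound effects on Parkin promoter activity were measured as NanoLuc luminescence after 24 h at 37 C. The neuronal reporter line also carried FLuc, which was read first. LOPAC compounds were tested at 7 concentrations, with normalization to DMSO (0%) and positive control (100%).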

SMILES	Potency [1]	Potency [2]
CNC(=O)[C@H]1O[C@@H](n2cnc3c(NCc4cccc(I)c4)ncnc32)[C@H](O)[C@@H]1O	inactive	inactive
CCCCCCCCCCCCCCCCCC(=O)OC(CC(=O)O)C[N+](C)(C)C (stereo not drawn)	inactive	inactive
Cc1ccccc1CNc1ncnc2c1ncn2C1OC(CO)C(O)C1O (stereo not drawn)	inactive	inactive
CN1[C@@H](CC(=O)c2ccccc2)CCC[C@H]1C[C@H](O)c1ccccc1	inactive	inactive
Cc1ccc(C(=O)O[C@H](C(=O)O)[C@@H](OC(=O)c2ccc(C)cc2)C(=O)O)cc1 (tested in a mixture with another compound)	inactive	inactive
CCCCN1CCC(n2c(=O)[nH]c3ccccc32)CC1	inactive	inactive
O=C(O)CNC(=O)C(CS)Cc1ccccc1 (stereo not drawn)	inactive	inactive
NC(=O)C(=O)O	inactive	inactive
NCC1OC(O[C@H]2[C@H](O)[C@@H](OC3C(O)C(N)CC(N)C3OC3OC(CO)C(O)C(O)C3N)O[C@@H]2CO)C(N)C(O)C1O (stereo partly drawn)	inactive	inactive
COc1cc(SC)ccc1C(=O)N1CCC(Cc2ccccc2)CC1	inactive	inactive
c1ccc(-c2ccccn2)nc1	inactive	inactive
Cc1ccc(S(=O)(=O)/C=C/C#N)cc1	inactive	inactive
Cc1ccc(O)c(N=Nc2ccccc2)n1	inactive	inactive
Nc1ncnc2c1ncn2[C@@H]1O[C@H](COP(=O)(O)OP(=O)(O)OP(=O)(O)OP(=O)(O)OC[C@@H]2O[C@H](n3cnc4c(N)ncnc43)[C@@H](O)[C@H]2O)[C@@H](O)[C@H]1O	8.2 µM (active)	inactive
N.N.O=C(O)C1(C(=O)O)CCC1.[Pt]	inactive	inactive
CNCC[C@H](Oc1ccc(C(F)(F)F)cc1)c1ccccc1	inactive	inactive
N#C/C(=C\c1ccc(O)c(O)c1)C(=O)NCCCc1ccccc1	inactive	inactive
C=C[C@H]1CN2CC[C@@H]1C[C@@H]2[C@@H](O)c1ccnc2ccc(OC)cc12	inactive	inactive
O=c1[nH]c2cc(Cl)c(Cl)cc2[nH]c1=O	inactive	inactive
CC(C)(C=O)Cc1cc(C(C)(C)C)c(O)c(C(C)(C)C)c1	inactive	inactive
O=C(O)CC1CCCc2ccccc2C1O (stereo not drawn)	inactive	inactive
CN1CCc2cccc3c2C1Cc1ccc(O)c(O)c1-3 (stereo not drawn)	inactive	inactive

SMILES	Potency [1]	Potency [2]
O=c1[nH]c2cc(C(F)(F)F)ccc2n1-c1cc(C(F)(F)F)ccc1O	inactive	inactive
Oc1ccc(C2CNCc3sccc32)cc1O (stereo not drawn)	inactive	inactive
CCCCCCCC/C=C\CCCCCCCC(=O)NCCO	inactive	inactive
NC[C@H]1O[C@@H](n2cnc3c(N)ncnc32)[C@H](O)[C@@H]1O	inactive	inactive
C[C@@H](NC(=O)/C(C#N)=C/c1ccc(O)c(O)c1)c1ccccc1	inactive	inactive
C[N+](C)(C)CCOP(=O)(O)OP(=O)([O-])OC[C@H]1O[C@@H](n2ccc(N)nc2=O)[C@H](O)[C@@H]1O	inactive	inactive
Fc1cccc(/C=N/N=C/c2cccc(F)c2)c1	inactive	inactive
COc1ccccc1CNCCCCCCNCCCCCCCCNCCCCCCNCc1ccccc1OC	inactive	inactive
COc1ccc2c(c1)CCC1C2CC[C@@]2(C)C1CC[C@@H]2NCCCCCCN1C(=O)CCC1=O (stereo partly drawn)	inactive	inactive
C[N+]1(C)C2CC(OC(=O)[C@H](CO)c3ccccc3)CC1C1OC12 (stereo partly drawn)	inactive	inactive
CCCCCCCCCCCCCCCC(=O)NCC(COP(=O)([O-])OCC[N+](C)(C)C)OCC (stereo not drawn)	inactive	inactive
CCN(CC)c1ncnc2c1ncn2[C@@H]1O[C@H](COP(=O)(O)OP(=O)(O)C(Br)(Br)P(=O)(O)O)[C@@H](O)[C@H]1O	inactive	inactive
O=C(/C=C/c1ccc(O)cc1)c1ccc(O)cc1O	inactive	inactive
NC(=S)c1ccc[n+]([C@@H]2O[C@@H](COP(=O)([O-])OP(=O)(O)OC[C@H]3O[C@@H](n4cnc5c(N)ncnc54)[C@H](OP(=O)(O)O)[C@@H]3O)C(O)C2O)c1 (stereo partly drawn)	inactive	inactive
CN(C)C(N)=NCCC[C@H](N)C(=O)O	inactive	inactive
N#C/C(=C\c1ccc(-c2cc(Cl)ccc2Cl)o1)C(=O)Nc1cccc2ncccc12	inactive	inactive
O=P(O)(O)C(Cl)(Cl)P(=O)(O)O	inactive	inactive
C[N+](C)(C)CC(=O)[O-]	inactive	inactive
Nc1ncnc2c1ncn2[C@@H]1O[C@H](COP(=O)(O)CP(=O)(O)OP(=O)(O)O)[C@@H](O)[C@H]1O	inactive	inactive
CCCCC#Cc1nc(NC)c2ncn([C@@H]3O[C@H](CO)[C@@H](O)[C@H]3O)c2n1	inactive	inactive
O=C1/C(=C/c2ccsc2)CC/C1=C\c1cccs1	inactive	inactive
CN(C)CCCO[C@@H]1[C@H]2OC(C)(C)O[C@H]2O[C@@H]1[C@H](O)CO	inactive	inactive

SMILES	Potency [1]	Potency [2]
NO	inactive	inactive
CC(C)NC[C@@H](O)c1ccc(O)c(O)c1	inactive	inactive
Nc1nc(Cl)nc2c1ncn2[C@@H]1O[C@H](CO)[C@@H](O)[C@H]1O	inactive	inactive
Cc1nc2sccn2c(=O)c1CCN1CCC(=C(c2ccccc2)c2ccc(F)cc2)CC1	inactive	inactive
CC(C)NC[C@H](O)COc1cccc2[nH]ccc12	inactive	inactive
N[C@@H](CC(=O)O)C(=O)O	inactive	inactive
CC1(C)CCC=[N+]1[O-]	inactive	inactive
COc1cc2nc(N3CCN(C(=O)OCc4ccccc4)C(C(=O)NC(C)(C)C)C3)nc(N)c2cc1OC (stereo not drawn)	inactive	inactive
N#C/C(=C\c1ccc(O)c(O)c1)C(=O)c1ccc(O)c(O)c1	inactive	inactive
CN=c1nc(-c2ccccc2)n(-c2ccccc2)s1	inactive	inactive
N=C(N)SCCc1ccc(CCSC(=N)N)cc1	inactive	inactive
NC(=O)C1=CN(C2OC(COP(=O)(O)OP(=O)(O)OC[C@H]3O[C@@H](n4cnc5c(N)ncnc54)[C@H](OP(=O)(O)O)[C@@H]3O)C(O)C2O)C=CC1 (stereo partly drawn)	inactive	inactive
COc1cc(OC)c(/C=C2/C(=O)Nc3ccccc32)c(OC)c1	inactive	inactive
OC[C@H]1O[C@@H](n2cnc3c(NC4CCCCC4)ncnc32)[C@H](O)[C@@H]1O	inactive	inactive
NC[C@@H]1O[C@H](C23CC4CC(CC(C4)C2)C3)Cc2c1ccc(O)c2O	inactive	inactive
CC1OC1P(=O)(O)O (stereo not drawn)	inactive	inactive
CC(C)CC(NP(=O)(O)O[C@@H]1O[C@@H](C)[C@H](O)[C@@H](O)[C@H]1O)C(=O)NC(Cc1c[nH]c2ccccc12)C(=O)O (stereo partly drawn)	inactive	inactive
CCCCCCCCCCCCCCCCCC(=O)NCC(COP(=O)([O-])OCC[N+](C)(C)C)OCC (stereo not drawn)	inactive	inactive
OCC1O[C@H](O)C(Cl)C(O)C1O (stereo partly drawn)	inactive	inactive
O=C(O)CC1CC(c2ccccc2)=NO1 (stereo not drawn)	inactive	inactive
